Measurements from PubChem BioAssay AID687022 (Broad Institute, 2013).
The campaign covered roughly 1,000 compounds. About 360 (36%) were called active. Not all results are given here. A number with no mark means an inactive call.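 Rule for the calls: active = Fitted curve of melting temperature shift crosses the 1.0 threshold at or below the sample's highest valid tested concentration; inconclusive = Flat fit with activity 30 to 70, or invalid fit; inactive = Opposite direction, flat within 30, or no crossing.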

What follows are compounds tested against Fibroblast growth factor 22 (Homo sapiens) (UniProt Q9HCT0) (assay: FGF22 ligand-induced thermal stabilization – biophysical, thermal shift, cherry-pick, FGF22 synaptogenesis inhibitor project, dose response (AID 687022; note: reference of the scale not given here)). Conditions: recombinant FGF22 thermal shift, SYPRO orange melting; series mostly up to 38 µM.
Fibroblast growth factor 22 (Homo sapiens), sequence (Q9HCT0 whole entry, looked up): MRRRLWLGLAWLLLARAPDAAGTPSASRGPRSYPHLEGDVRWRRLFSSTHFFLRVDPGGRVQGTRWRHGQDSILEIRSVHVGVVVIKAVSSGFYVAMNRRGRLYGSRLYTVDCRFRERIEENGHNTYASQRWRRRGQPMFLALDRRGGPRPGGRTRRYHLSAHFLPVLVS
Cc1[nH]c(=O)[nH]c(=O)c1S(=O)(=O)Nc1cccc([N+](=O)[O-])c1C was tested, and the Tm shift activity was “inactive”. In the case of CCCNC(=O)N1CC(=O)N2[C@H](C1)[C@@H](c1ccc(-c3cccc(C)c3)cc1)[C@@H]2CO, the Tm shift activity was “inactive”. For O=c1cc[nH]c2ccc(Cl)cc12, the Tm shift activity was “inactive”. In the case of CC(=O)c1cccc(NC(=O)C2CCCN2S(=O)(=O)c2cccs2)c1 (stereo not drawn), the Tm shift activity was “inactive”. In the case of COc1ccc(CCC(C)NC(=O)Cc2ccc(OC)c(OC)c2)c(OC)c1 (stereo not drawn), the Tm shift activity was “inactive”. For CCCN(C)C[C@H]1Oc2cc(-c3ccncc3)ccc2S(=O)(=O)N([C@H](C)CO)C[C@H]1C, the Tm shift activity was “inactive”. With O=C1C2C(C(=O)N1CCc1ccccc1)C1C=CC2C12CC2 (stereo not drawn) the Tm shift activity was “inactive”. In the case of CCOC(=O)C1CCC(CNCc2ccccc2C)CC1 (stereo not drawn), the Tm shift activity was “inactive”. With N#CCSc1n[nH]c2nc3c(c(=O)n12)C1(CCCCC1)Cc1ccccc1-3 the Tm shift activity was “inactive”. With COc1cc(C(=O)NC(=S)Nc2ccccc2[N+](=O)[O-])cc(OC)c1OC the Tm shift activity was “inactive”. For C/C(=N\NC(=O)CNC(=O)c1ccncc1)c1ccc(C)cc1, the Tm shift activity was “inactive”. For CN(CC(=O)Nc1ccccc1Cl)C(=O)COC(=O)c1nc(Cl)ccc1Cl, the Tm shift activity was “inactive”. For CCn1c(O)c(C=NCc2ccccc2)sc1=S, the Tm shift activity was “inactive”. In the case of C[C@@H]1CN([C@H](C)CO)C(=O)Cc2cc(NS(C)(=O)=O)ccc2O[C@@H]1CN(C)Cc1ccc(C(=O)O)cc1, the Tm shift activity was “inactive”. For CC(C)CC#Cc1cnc2c(c1)C(=O)N([C@@H](C)CO)C[C@H](C)[C@@H](CN(C)Cc1ccccn1)O2, the Tm shift activity was “inactive”. O=C(CCc1ccc(S(=O)(=O)N2CCOCC2)cc1)Nc1ccccc1F was tested, and the Tm shift activity was “inactive”. With C/C=C/c1ccc([C@@H]2[C@H](C#N)N(C(=O)CN3CCOCC3)[C@H]2CO)cc1 the Tm shift activity was “inactive”. In the case of COc1cc(CCC(=O)OCC(=O)Nc2ccc(C)cc2Br)cc(OC)c1OC, the Tm shift activity was “inactive”. CN1CCN(C(=O)C[C@@H]2CC[C@H]3[C@@H](COC[C@H](O)CN3CC3CCCCC3)O2)CC1 was tested, and the Tm shift activity was “inactive”. For C[C@H]1CN([C@@H](C)CO)S(=O)(=O)c2ccc(/C=C/c3ccccc3)cc2O[C@@H]1CN(C)Cc1ccc(C(=O)O)cc1, the Tm shift activity was “inactive”. For CCCC#Cc1ccc2c(c1)O[C@H](CN(C)C(C)=O)[C@@H](C)CN([C@@H](C)CO)S2(=O)=O, the Tm shift activity was “inactive”. C[C@H]1CN([C@@H](C)CO)S(=O)(=O)c2ccc(C#Cc3ccncc3)cc2O[C@H]1CN(C)C(=O)Nc1ccc2c(c1)OCO2 was tested, and the Tm shift activity was “inactive”. COc1cc(C2C(C#N)=C(N)Oc3n[nH]c(-c4cccnc4)c32)cc(Br)c1O (stereo not drawn) was tested, and the Tm shift activity was “inactive”. With C[C@@H]1CN([C@@H](C)CO)C(=O)CCCn2nncc2CO[C@H]1CN(C)Cc1ccccc1C(=O)O the Tm shift activity was “inactive”. CCN1C(=O)c2cccc3c(S(=O)(=O)Nc4ccc(O)c(C(=O)O)c4)ccc1c23 was tested, and the Tm shift activity was 0.895% [at 5 µM]. With O=C(COc1ccc(S(=O)(=O)Nc2ccccc2)cc1)NCc1ccncc1 the Tm shift activity was “inactive”. With CN(C)CCN1C(=O)C2C3C=CC(C3)C2C1=O (stereo not drawn) the Tm shift activity was “inactive”. In the case of COCC(=O)N(C)C[C@H]1Oc2cc(C#Cc3ccccc3)ccc2S(=O)(=O)N([C@H](C)CO)C[C@H]1C, the Tm shift activity was “inactive”. In the case of O=C(NCC[C@@H]1CC[C@@H](NC(=O)C2CCOCC2)[C@H](CO)O1)Nc1ccc(Cl)cc1, the Tm shift activity was “inactive”. For CC(C)NC(=O)Nc1ccc2c(c1)C(=O)N([C@H](C)CO)C[C@H](C)[C@H](CN(C)C(=O)Nc1cccc3ccccc13)O2, the Tm shift activity was “inactive”. O=C(O)C1CSC2(CCN(Cc3ccccc3)CC2)N1 (stereo not drawn) was tested, and the Tm shift activity was “inactive”. For Fc1ccccc1Nc1n[nH]c(=S)s1, the Tm shift activity was “inactive”. In the case of COc1cc(/C=N/NC(=O)c2ccncc2)ccc1OCC(=O)Nc1cccc([N+](=O)[O-])c1, the Tm shift activity was “inactive”. For O=C(N/N=C/c1cccc(O)c1)c1cc(-c2ccc3c(c2)OCO3)n[nH]1, the Tm shift activity was “inactive”. With CC(=O)N(C)C[C@@H]1Oc2ncc(C#CC(C)(C)O)cc2C(=O)N([C@@H](C)CO)C[C@H]1C the Tm shift activity was “inactive”. For Cc1nc2cc(C(=O)NCc3ccc4c(c3)OCO4)ccc2n1-c1ccc(Br)cc1, the Tm shift activity was “inactive”. O=[N+]([O-])c1ccc2oc(/C=C/c3ccc(O)cc3)nc2c1 was tested, and the Tm shift activity was “inactive”. In the case of C[C@@H]1CN([C@@H](C)CO)C(=O)c2cc(NS(C)(=O)=O)ccc2O[C@@H]1CN(C)Cc1ccc2c(c1)OCO2, the Tm shift activity was “inactive”. C[C@H](CO)N1C[C@H](C)[C@H](CN(C)C(=O)CC2CC2)Oc2ncc(C#CC3(O)CCCC3)cc2C1=O was tested, and the Tm shift activity was “inactive”. In the case of O=C(NC[C@@H]1[C@H](c2ccccc2)[C@H](CO)N1C(=O)Cc1cccnc1)C1CC1, the Tm shift activity was “inactive”. In the case of CCc1cccc(NS(=O)(=O)c2ccc3c(c2)NC(=O)CC(=O)N3)c1, the Tm shift activity was “inactive”. With CCC(=O)N1CC2(C1)[C@H](c1ccc(-c3cccc(C)c3)cc1)[C@@H](CO)N2S(C)(=O)=O the Tm shift activity was “inactive”. With O=C(C1CCOCC1)N1C[C@@H]2[C@H](c3ccccc31)[C@@H](CO)N2Cc1ccccc1 the Tm shift activity was “inactive”. In the case of CC(OC(=O)c1ccccc1)C(=O)NCCC1=CCCCC1 (stereo not drawn), the Tm shift activity was “inactive”. In the case of O=C(COc1cccc(Cl)c1)NCC(c1cccs1)N1CCOCC1 (stereo not drawn), the Tm shift activity was “inactive”. In the case of Cc1cccc(NC(=O)COc2coc(CN3CCc4ccccc4C3)cc2=O)c1, the Tm shift activity was “inactive”. For c1ccc(NCc2ccccn2)cc1, the Tm shift activity was “inactive”. In the case of CN1CCN(C(=O)C[C@H]2C=C[C@@H](NC(=O)c3ccc4c(c3)OCO4)[C@H](CO)O2)CC1, the Tm shift activity was “inactive”. CN(C)S(=O)(=O)n1cnc([C@@H]2[C@@H]3C(=O)OC[C@@H]3C[C@]23N=CN(Cc2ccccc2)C3=O)c1 was tested, and the Tm shift activity was “inactive”. With COc1cc([N+](=O)[O-])ccc1NC(=O)CN1CCCC1 the Tm shift activity was “inactive”. For O=C(Nc1cccc2ccccc12)c1cccc([N+](=O)[O-])c1, the Tm shift activity was “inactive”. Cc1nc2ccc(NC(=O)c3cc([N+](=O)[O-])cc([N+](=O)[O-])c3Cl)cc2s1 was tested, and the Tm shift activity was “inactive”. For O=[N+]([O-])c1ccc2nc(-c3ccc(Cl)cc3)[nH]c2c1, the Tm shift activity was “inactive”. For CCc1ccc(NC(=O)c2ccc(-n3cncn3)c([N+](=O)[O-])c2)cc1, the Tm shift activity was “inactive”. With CN=C1NN=C(c2cc(C)n(-c3c(C)n(C)n(-c4ccccc4)c3=O)c2C)CS1 the Tm shift activity was “inactive”. Cc1ccc(-c2c[n+](CC(=O)Nc3ccc(C)cc3C)c3n2CCC3)cc1 was tested, and the Tm shift activity was “inactive”. For COC(=O)Cc1n[nH]c(=O)c2ccccc12, the Tm shift activity was “inactive”. For Cn1cccc1/C=N/NC(=O)Cc1cccc2ccccc12, the Tm shift activity was “inactive”. N#CCC(=O)Nc1ccc(C(=O)NCCc2c[nH]c3ccccc23)cc1 was tested, and the Tm shift activity was “inactive”. With O=C(NCCc1c[nH]c2ccccc12)C(=O)NCC1CCCO1 (stereo not drawn) the Tm shift activity was “inactive”. With COc1cccc(S(=O)(=O)Nc2ccc3c(c2)[C@@H]2C[C@H](CC(=O)NC4CCCCC4)O[C@@H](CO)[C@@H]2O3)c1 the Tm shift activity was “inactive”. C=CCC1c2cccc(C(=O)O)c2C(=O)N1c1cccc(OC)c1 (stereo not drawn) was tested, and the Tm shift activity was “inactive”. With COCC(=O)Nc1ccc2c(c1)[C@H]1C[C@@H](CC(=O)NCc3ccccn3)O[C@H](CO)[C@H]1O2 the Tm shift activity was “inactive”. With CCOC(=O)c1c(C)oc2cc(Br)c(O)c(Br)c12 the Tm shift activity was “inactive”. C[C@H]1CN([C@@H](C)CO)C(=O)c2cc(NS(=O)(=O)c3ccc(Cl)cc3)ccc2O[C@@H]1CN(C)C(=O)Nc1ccc2c(c1)OCO2 was tested, and the Tm shift activity was “inactive”. For CCC(=O)N1[C@H](CO)[C@@H](c2ccccc2)[C@H]1CN(C)C(=O)CN1CCOCC1, the Tm shift activity was “inactive”. In the case of O=C(c1cccc(F)c1)N1C[C@H]2[C@@H](c3ccccc31)[C@@H](CO)N2C(=O)c1ccccn1, the Tm shift activity was “inactive”. With CCOc1ccc(NC(=O)c2cccc(-n3cccc3)c2)cc1S(=O)(=O)N1CCOCC1 the Tm shift activity was “inactive”. For CC(C)NC(=O)N1[C@H](CO)[C@H](c2ccccc2-c2ccc(F)cc2)[C@@H]1C#N, the Tm shift activity was “inactive”. In the case of O=C(O)C1CCN(S(=O)(=O)Cc2ccccc2)CC1, the Tm shift activity was “inactive”. With COc1ccc(NC(=O)CN(c2ccc(C(C)C)cc2)S(=O)(=O)c2c(C)noc2C)cc1OC the Tm shift activity was “inactive”. In the case of CO[C@@H]1CN(C)C(=O)c2cc(NC(=O)C3CCCC3)ccc2OC[C@H](C)N(CCC(F)(F)F)C[C@H]1C, the Tm shift activity was “inactive”. With NS(=O)(=O)c1ccc2c(c1)C(=NO)c1cc(S(N)(=O)=O)ccc1-2 the Tm shift activity was “inactive”. For Oc1c(CN2CCOCC2)cc(CN2CCOCC2)c(O)c1O, the Tm shift activity was “inactive”. For O=C(Nc1ccccc1Cl)N1[C@H](CO)[C@@H]2c3ccccc3NC[C@@H]21, the Tm shift activity was “inactive”. With COc1ccc(NS(=O)(=O)c2cc(N=Nc3c(O)[nH]c(=O)[nH]c3=O)ccc2Cl)cc1 the Tm shift activity was “inactive”. With COc1ccccc1C(=O)N1C[C@H]2[C@@H](c3ccccc31)[C@H](CO)N2C(=O)C1CCCCC1 the Tm shift activity was “inactive”. With N#C[C@@H]1[C@@H](c2ccc(C3=CCCCC3)cc2)[C@H](CO)N1S(=O)(=O)c1ccccc1 the Tm shift activity was “inactive”. In the case of Cc1cccc(C(=O)NNC(=O)c2ccc(NS(=O)(=O)c3cccs3)cc2)c1C, the Tm shift activity was “inactive”. In the case of COc1ccccc1N(C)S(=O)(=O)c1ccc(C(=O)Nc2ccc(C(N)=O)cc2)cc1, the Tm shift activity was “inactive”. For COc1ccccc1NC(=O)c1ccc(NC(=O)COC(=O)c2ccc(O)cc2)cc1, the Tm shift activity was “inactive”. In the case of CCC(C)N(C(=O)COc1ccc(-c2nnco2)cc1)C1CCS(=O)(=O)C1 (stereo not drawn), the Tm shift activity was “inactive”. In the case of O=C(Nc1cccc(S(=O)(=O)N2CCCCC2)c1)C1=NN(c2ccccc2)C(=O)CC1, the Tm shift activity was “inactive”. COc1cccc(NC(=O)N[C@@H]2CC[C@@H](CC(=O)Nc3ccccc3)O[C@H]2CO)c1 was tested, and the Tm shift activity was “inactive”. With CN(C)CC(=O)Nc1ccc2c(c1)[C@H]1C[C@@H](CC(=O)NCC3CC3)O[C@H](CO)[C@H]1O2 the Tm shift activity was “inactive”. For COC(=O)[C@]1(C)N[C@H](c2ccc(-c3ccccc3)cc2)[C@@H]2C(=O)N(C)C(=O)[C@@H]21, the Tm shift activity was “inactive”. In the case of Cc1ccc(S(=O)(=O)Nc2ccc3c(c2)CC(=O)N([C@H](C)CO)C[C@@H](C)[C@H](CN(C)C(=O)Nc2ccccc2)O3)cc1, the Tm shift activity was “inactive”. In the case of COc1ccc(C(=O)Nc2ccccc2N2CCOCC2)cc1S(=O)(=O)N1CCOCC1, the Tm shift activity was “inactive”.
